Each sequence was assayed against HOXB9 (Homo sapiens, UniProt P17482 171-250, T197M) (assay: PBM; 200 nM protein, PBS). Conditions: dsDNA, one strand shown.
HOXB9 (Homo sapiens, UniProt P17482 171-250, T197M), sequence (P17482 171-250 T197M): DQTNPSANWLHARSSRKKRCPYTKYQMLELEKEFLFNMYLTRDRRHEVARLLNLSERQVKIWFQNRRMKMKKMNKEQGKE

Sequence	binding signal
GCACCGCC	8.24 upbm affinity estimate (log intensity, higher = more binding, comparable within an allelic series)
GCCACTCC	8.73 upbm affinity estimate (log intensity, higher = more binding, comparable within an allelic series)
GTCCGGCA	8.68 upbm affinity estimate (log intensity, higher = more binding, comparable within an allelic series)
CTCCCGCC	8.4 upbm affinity estimate (log intensity, higher = more binding, comparable within an allelic series)
CCTGCGGC	8.26 upbm affinity estimate (log intensity, higher = more binding, comparable within an allelic series)
CAGATCGG	8.72 upbm affinity estimate (log intensity, higher = more binding, comparable within an allelic series)
AGGAACCC	8.41 upbm affinity estimate (log intensity, higher = more binding, comparable within an allelic series)
GGCTCCGA	8.49 upbm affinity estimate (log intensity, higher = more binding, comparable within an allelic series)
CCACGCCG	8.48 upbm affinity estimate (log intensity, higher = more binding, comparable within an allelic series)
GTGGCGGA	8.44 upbm affinity estimate (log intensity, higher = more binding, comparable within an allelic series)
CGCCGGGA	8.5 upbm affinity estimate (log intensity, higher = more binding, comparable within an allelic series)
CCGATCGG	8.51 upbm affinity estimate (log intensity, higher = more binding, comparable within an allelic series)
CGAAGGAC	8.68 upbm affinity estimate (log intensity, higher = more binding, comparable within an allelic series)
GCAGCCCC	8.47 upbm affinity estimate (log intensity, higher = more binding, comparable within an allelic series)
GGCGCAGA	8.52 upbm affinity estimate (log intensity, higher = more binding, comparable within an allelic series)
CCTTCGCG	8.71 upbm affinity estimate (log intensity, higher = more binding, comparable within an allelic series)
AAGCCACC	8.58 upbm affinity estimate (log intensity, higher = more binding, comparable within an allelic series)
GAGCGCAA	8.55 upbm affinity estimate (log intensity, higher = more binding, comparable within an allelic series)
CAGGGGCC	8.21 upbm affinity estimate (log intensity, higher = more binding, comparable within an allelic series)
CACGCCTC	8.36 upbm affinity estimate (log intensity, higher = more binding, comparable within an allelic series)

Sequence	binding signal
GACATAAA	9.74 upbm affinity estimate (log intensity, higher = more binding, comparable within an allelic series)
CCCCGGAC	8.48 upbm affinity estimate (log intensity, higher = more binding, comparable within an allelic series)
CGGCGCCA	8.53 upbm affinity estimate (log intensity, higher = more binding, comparable within an allelic series)
GGACCTAC	8.72 upbm affinity estimate (log intensity, higher = more binding, comparable within an allelic series)
ACACCCAG	8.69 upbm affinity estimate (log intensity, higher = more binding, comparable within an allelic series)
GACTGACC	8.57 upbm affinity estimate (log intensity, higher = more binding, comparable within an allelic series)
AGACGCGG	8.63 upbm affinity estimate (log intensity, higher = more binding, comparable within an allelic series)
CGTGGACC	8.66 upbm affinity estimate (log intensity, higher = more binding, comparable within an allelic series)
ACCGGCCT	8.37 upbm affinity estimate (log intensity, higher = more binding, comparable within an allelic series)
GCCTCCGC	8.43 upbm affinity estimate (log intensity, higher = more binding, comparable within an allelic series)
AGGTCTGG	8.53 upbm affinity estimate (log intensity, higher = more binding, comparable within an allelic series)
ATTAACAA	9.96 upbm affinity estimate (log intensity, higher = more binding, comparable within an allelic series)
ATAAATGA	9.72 upbm affinity estimate (log intensity, higher = more binding, comparable within an allelic series)
GAAGCGGC	8.49 upbm affinity estimate (log intensity, higher = more binding, comparable within an allelic series)
CAATCAAC	9.17 upbm affinity estimate (log intensity, higher = more binding, comparable within an allelic series)
GGAGCTAC	8.61 upbm affinity estimate (log intensity, higher = more binding, comparable within an allelic series)
AGCGCGCC	8.57 upbm affinity estimate (log intensity, higher = more binding, comparable within an allelic series)
GCGGGTGA	8.59 upbm affinity estimate (log intensity, higher = more binding, comparable within an allelic series)
CGTAGGCC	8.47 upbm affinity estimate (log intensity, higher = more binding, comparable within an allelic series)

These sequences were tested against HOXB9 (Homo sapiens, UniProt P17482 171-250) (assay: PBM; 200 nM protein, PBS). Conditions: dsDNA, one strand shown.
HOXB9 (Homo sapiens, UniProt P17482 171-250), sequence (P17482 171-250): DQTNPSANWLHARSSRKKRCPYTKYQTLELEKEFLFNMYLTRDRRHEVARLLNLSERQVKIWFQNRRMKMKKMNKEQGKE

Sequence	binding signal
GCACCGCC	8.35 upbm affinity estimate (log intensity, higher = more binding, comparable within an allelic series)
GCCACTCC	8.79 upbm affinity estimate (log intensity, higher = more binding, comparable within an allelic series)
GTCCGGCA	8.51 upbm affinity estimate (log intensity, higher = more binding, comparable within an allelic series)
CTCCCGCC	8.4 upbm affinity estimate (log intensity, higher = more binding, comparable within an allelic series)
CCTGCGGC	8.14 upbm affinity estimate (log intensity, higher = more binding, comparable within an allelic series)
CAGATCGG	8.44 upbm affinity estimate (log intensity, higher = more binding, comparable within an allelic series)
AGGAACCC	8.22 upbm affinity estimate (log intensity, higher = more binding, comparable within an allelic series)
GGCTCCGA	8.4 upbm affinity estimate (log intensity, higher = more binding, comparable within an allelic series)
CCACGCCG	8.38 upbm affinity estimate (log intensity, higher = more binding, comparable within an allelic series)
GTGGCGGA	8.58 upbm affinity estimate (log intensity, higher = more binding, comparable within an allelic series)
CGCCGGGA	8.44 upbm affinity estimate (log intensity, higher = more binding, comparable within an allelic series)
CCGATCGG	8.53 upbm affinity estimate (log intensity, higher = more binding, comparable within an allelic series)
CGAAGGAC	8.57 upbm affinity estimate (log intensity, higher = more binding, comparable within an allelic series)
GCAGCCCC	8.43 upbm affinity estimate (log intensity, higher = more binding, comparable within an allelic series)
GGCGCAGA	8.62 upbm affinity estimate (log intensity, higher = more binding, comparable within an allelic series)
CCTTCGCG	8.45 upbm affinity estimate (log intensity, higher = more binding, comparable within an allelic series)
AAGCCACC	8.55 upbm affinity estimate (log intensity, higher = more binding, comparable within an allelic series)
GAGCGCAA	8.29 upbm affinity estimate (log intensity, higher = more binding, comparable within an allelic series)
CAGGGGCC	8.25 upbm affinity estimate (log intensity, higher = more binding, comparable within an allelic series)

Sequence	binding signal
CACGCCTC	8.42 upbm affinity estimate (log intensity, higher = more binding, comparable within an allelic series)
GACATAAA	11.7 upbm affinity estimate (log intensity, higher = more binding, comparable within an allelic series)
CCCCGGAC	8.48 upbm affinity estimate (log intensity, higher = more binding, comparable within an allelic series)
CGGCGCCA	8.36 upbm affinity estimate (log intensity, higher = more binding, comparable within an allelic series)
GGACCTAC	8.47 upbm affinity estimate (log intensity, higher = more binding, comparable within an allelic series)
ACACCCAG	8.47 upbm affinity estimate (log intensity, higher = more binding, comparable within an allelic series)
GACTGACC	8.7 upbm affinity estimate (log intensity, higher = more binding, comparable within an allelic series)
AGACGCGG	8.58 upbm affinity estimate (log intensity, higher = more binding, comparable within an allelic series)
CGTGGACC	8.61 upbm affinity estimate (log intensity, higher = more binding, comparable within an allelic series)
ACCGGCCT	8.52 upbm affinity estimate (log intensity, higher = more binding, comparable within an allelic series)
GCCTCCGC	8.05 upbm affinity estimate (log intensity, higher = more binding, comparable within an allelic series)
AGGTCTGG	8.57 upbm affinity estimate (log intensity, higher = more binding, comparable within an allelic series)
ATAAATGA	11 upbm affinity estimate (log intensity, higher = more binding, comparable within an allelic series)
GAAGCGGC	8.36 upbm affinity estimate (log intensity, higher = more binding, comparable within an allelic series)
CAATCAAC	9.95 upbm affinity estimate (log intensity, higher = more binding, comparable within an allelic series)
GGAGCTAC	8.26 upbm affinity estimate (log intensity, higher = more binding, comparable within an allelic series)
AGCGCGCC	8.53 upbm affinity estimate (log intensity, higher = more binding, comparable within an allelic series)
GCGGGTGA	8.45 upbm affinity estimate (log intensity, higher = more binding, comparable within an allelic series)
CGTAGGCC	8.61 upbm affinity estimate (log intensity, higher = more binding, comparable within an allelic series)

What follows are sequences tested against HOXB9 (Homo sapiens, UniProt P17482 171-250, R186Q) (assay: PBM; 200 nM protein, PBS). Conditions: dsDNA, one strand shown.
HOXB9 (Homo sapiens, UniProt P17482 171-250, R186Q), sequence (P17482 171-250 R186Q): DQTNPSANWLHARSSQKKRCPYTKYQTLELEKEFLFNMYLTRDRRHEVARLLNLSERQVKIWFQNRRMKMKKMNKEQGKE

Sequence	binding signal
GCACCGCC	8.25 upbm affinity estimate (log intensity, higher = more binding, comparable within an allelic series)
GCCACTCC	8.8 upbm affinity estimate (log intensity, higher = more binding, comparable within an allelic series)
GTCCGGCA	8.52 upbm affinity estimate (log intensity, higher = more binding, comparable within an allelic series)
CTCCCGCC	8.4 upbm affinity estimate (log intensity, higher = more binding, comparable within an allelic series)
CCTGCGGC	8.19 upbm affinity estimate (log intensity, higher = more binding, comparable within an allelic series)
CAGATCGG	8.55 upbm affinity estimate (log intensity, higher = more binding, comparable within an allelic series)
AGGAACCC	8.24 upbm affinity estimate (log intensity, higher = more binding, comparable within an allelic series)
GGCTCCGA	8.41 upbm affinity estimate (log intensity, higher = more binding, comparable within an allelic series)
CCACGCCG	8.41 upbm affinity estimate (log intensity, higher = more binding, comparable within an allelic series)
GTGGCGGA	8.61 upbm affinity estimate (log intensity, higher = more binding, comparable within an allelic series)
CGCCGGGA	8.47 upbm affinity estimate (log intensity, higher = more binding, comparable within an allelic series)
CCGATCGG	8.57 upbm affinity estimate (log intensity, higher = more binding, comparable within an allelic series)
CGAAGGAC	8.58 upbm affinity estimate (log intensity, higher = more binding, comparable within an allelic series)
GCAGCCCC	8.5 upbm affinity estimate (log intensity, higher = more binding, comparable within an allelic series)
GGCGCAGA	8.63 upbm affinity estimate (log intensity, higher = more binding, comparable within an allelic series)
CCTTCGCG	8.78 upbm affinity estimate (log intensity, higher = more binding, comparable within an allelic series)
AAGCCACC	8.63 upbm affinity estimate (log intensity, higher = more binding, comparable within an allelic series)
GAGCGCAA	8.48 upbm affinity estimate (log intensity, higher = more binding, comparable within an allelic series)
CAGGGGCC	8.25 upbm affinity estimate (log intensity, higher = more binding, comparable within an allelic series)

Sequence	binding signal
CACGCCTC	8.39 upbm affinity estimate (log intensity, higher = more binding, comparable within an allelic series)
GACATAAA	11.3 upbm affinity estimate (log intensity, higher = more binding, comparable within an allelic series)
CCCCGGAC	8.49 upbm affinity estimate (log intensity, higher = more binding, comparable within an allelic series)
CGGCGCCA	8.51 upbm affinity estimate (log intensity, higher = more binding, comparable within an allelic series)
GGACCTAC	8.62 upbm affinity estimate (log intensity, higher = more binding, comparable within an allelic series)
ACACCCAG	8.52 upbm affinity estimate (log intensity, higher = more binding, comparable within an allelic series)
GACTGACC	8.7 upbm affinity estimate (log intensity, higher = more binding, comparable within an allelic series)
AGACGCGG	8.55 upbm affinity estimate (log intensity, higher = more binding, comparable within an allelic series)
CGTGGACC	8.63 upbm affinity estimate (log intensity, higher = more binding, comparable within an allelic series)
ACCGGCCT	8.47 upbm affinity estimate (log intensity, higher = more binding, comparable within an allelic series)
GCCTCCGC	8.16 upbm affinity estimate (log intensity, higher = more binding, comparable within an allelic series)
AGGTCTGG	8.64 upbm affinity estimate (log intensity, higher = more binding, comparable within an allelic series)
ATAAATGA	10.8 upbm affinity estimate (log intensity, higher = more binding, comparable within an allelic series)
GAAGCGGC	8.37 upbm affinity estimate (log intensity, higher = more binding, comparable within an allelic series)
CAATCAAC	9.93 upbm affinity estimate (log intensity, higher = more binding, comparable within an allelic series)
GGAGCTAC	8.53 upbm affinity estimate (log intensity, higher = more binding, comparable within an allelic series)
AGCGCGCC	8.54 upbm affinity estimate (log intensity, higher = more binding, comparable within an allelic series)
GCGGGTGA	8.62 upbm affinity estimate (log intensity, higher = more binding, comparable within an allelic series)
CGTAGGCC	8.63 upbm affinity estimate (log intensity, higher = more binding, comparable within an allelic series)

Each sequence was assayed against NKX3-2 (Homo sapiens, UniProt P78367 192-278, P234S) (assay: PBM; 200 nM protein, PBS). Conditions: dsDNA, one strand shown.
NKX3-2 (Homo sapiens, UniProt P78367 192-278, P234S), sequence (P78367 192-278 P234S): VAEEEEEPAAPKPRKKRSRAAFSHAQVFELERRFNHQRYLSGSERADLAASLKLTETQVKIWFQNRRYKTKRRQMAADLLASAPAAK

Sequence	binding signal
CGCCGGGA	10.5 upbm affinity estimate (log intensity, higher = more binding, comparable within an allelic series)
GCAGCCCC	10.7 upbm affinity estimate (log intensity, higher = more binding, comparable within an allelic series)
ACCGGCCT	10.6 upbm affinity estimate (log intensity, higher = more binding, comparable within an allelic series)

The sequences below were run against NKX3-2 (Homo sapiens, UniProt P78367 192-278) (assay: PBM; 200 nM protein, PBS). Conditions: dsDNA, one strand shown.
NKX3-2 (Homo sapiens, UniProt P78367 192-278), sequence (P78367 192-278): as the sequence (P78367 192-278 P234S) above, with S43P counted along it

Sequence	binding signal
CGCCGGGA	10.5 upbm affinity estimate (log intensity, higher = more binding, comparable within an allelic series)
GCAGCCCC	10.7 upbm affinity estimate (log intensity, higher = more binding, comparable within an allelic series)
ACCGGCCT	10.5 upbm affinity estimate (log intensity, higher = more binding, comparable within an allelic series)
